Measurements from the supplement of paper PMC13380429.

Key:
[1] = system: Vero E6 infected with SARS-CoV-2; assay: morphology score (similarity to uninfected cells); higher = more like uninfected cells; settings: 24 h
[2] = system: Vero E6 infected with SARS-CoV-2; assay: SARS-CoV-2 infection rate relative to infected DMSO; higher = more infection, active = 60 or less; settings: 24 h

Row | Compound | morphology score [1] | SARS-CoV-2 infection rate [2]
1 | Cc1cc(NCCO)nc(-c2ccc(Br)cc2)n1 (10 µM) | 0.269 | 101% (inactive)
2 | O=C(O)Cc1ccc(CCNS(=O)(=O)c2ccc(Cl)cc2)cc1 [daltroban] (10 µM) | 0.136 | 97.5% (inactive)
3 | CCCn1c(=O)c(C)cn2nc(N)nc12 (10 µM) | 0.276 | 96.5% (inactive)
4 | Cc1ccc(-c2c(-c3nn(C)c4ncnc(N5CC[C@H](N6CCCCC6)C5)c34)cnn2C)cc1 (10 µM) | 0.14 | 100% (inactive)
5 | CC1CC(OC(=O)C(O)c2ccccc2)CC(C)(C)C1 (stereo not drawn) [cyclandelate] (10 µM) | 0.115 | 98% (inactive)
6 | Nc1nc(O)c2nc(Br)n([C@@H]3O[C@@H]4COP(=O)(O)O[C@H]4[C@H]3O)c2n1 [8-bromo-cGMP] (10 µM) | 0.0521 | 97% (inactive)
7 | Nn1cnc2cc3ccccc3cc2c1=O [centazolone] (10 µM) | -0.195 | 116% (inactive)
8 | O=C(CN1C2=NCCN2c2ccccc21)c1ccc(-c2ccccc2)cc1 (10 µM) | 0.646 | 35% (active)
9 | CC(=O)OCC(=O)[C@@]1(O)CC[C@H]2[C@@H]3CCC4=CC(=O)C=C[C@]4(C)[C@@]3(Cl)[C@@H](Cl)C[C@@]21C [dichlorisone-acetate] (10 µM) | -0.00102 | 102% (inactive)
10 | Cc1nc(Nc2n[nH]c3c2CN(C(=O)N[C@H](CN(C)C)c2ccccc2)C3(C)C)c2sccc2n1 (10 µM) | -0.232 | 111% (inactive)
11 | CCN(CC)CCOCCOC(=O)C(CC)(CC)c1ccccc1 [oxelaidin] (10 µM) | 0.423 | 73.5% (inactive)
12 | c1ccc(CCCN2CCN(CCOC(c3ccccc3)c3ccccc3)CC2)cc1 (10 µM) | 0.239 | 94% (inactive)
13 | Nc1ncccc1-c1nc2ccc(-c3ccccc3)nc2n1-c1ccc(C2(N)CCC2)cc1 (10 µM) | 0.702 | 29.5% (active)
14 | CO[C@H]1O[C@@H]2O[C@@]3(C)CC[C@H]4[C@H](C)CC[C@@H]([C@H]1C)[C@@]24OO3 [artemether] (10 µM) | 0.0275 | 105% (inactive)
15 | COc1ccccc1S(=O)(=O)Nc1ccc2c(c1)CN(C)C(=O)N2 (0.833333 µM) | -0.0409 | 108% (inactive)
16 | CC(CN(C)C)CN1c2ccccc2CCc2ccccc21 (stereo not drawn) [trimipramine] (10 µM) | 0.451 | 80.5% (inactive)
17 | Cc1cc(NC(=O)NCCN2CCC(O)(Cc3ccccc3)CC2)c2ccccc2n1 [palosuran] (10 µM) | -0.00351 | 112% (inactive)
18 | CCC[C@H](N[C@@H](C)C(=O)N1[C@H](C(=O)O)C[C@@H]2CCCC[C@@H]21)C(=O)OCC [perindopril] (10 µM) | 0.104 | 95% (inactive)
19 | CCOC(=O)COc1ccc2c(=O)cc(-c3ccccc3)oc2c1 [efloxate] (10 µM) | 0.19 | 96.5% (inactive)
20 | COc1ccc(CCC(=O)Nc2nc3ccc(Cl)cc3s2)cc1OC (10 µM) | 0.197 | 100% (inactive)
21 | C[C@H](NC(=O)CNC(=O)c1cccc(Cl)c1)c1ccccc1 (10 µM) | 0.0656 | 102% (inactive)
22 | CCCN(CCC)C1Cc2cc(OC)c(OC)cc2C1 (10 µM) | 0.231 | 109% (inactive)
23 | COc1ccc(-c2cc(=O)c3c(OC)c(OC)c(OC)c(OC)c3o2)cc1 [tangeritin] (10 µM) | 0.00246 | 105% (inactive)
24 | C/N=C(/NC#N)NCCSCc1csc(NC(=N)N)n1 [tiotidine] (10 µM) | 0.11 | 98% (inactive)
25 | C[C@@H](O[C@H]1OCCN(Cc2nn(P(=O)(O)O)c(=O)[nH]2)[C@H]1c1ccc(F)cc1)c1cc(C(F)(F)F)cc(C(F)(F)F)c1 [fosaprepitant-dimeglumine] (10 µM) | 0.0215 | 112% (inactive)
26 | C[N+]1(C)CCc2cc3c(cc2[C@H]1[C@@H]1OC(=O)c2c1ccc1c2OCO1)OCO3 [bicuculline-methochloride-(-)] (10 µM) | -0.156 | 110% (inactive)
27 | COc1ccc(OC)c(C(O)C(C)N)c1 (stereo not drawn) [methoxamine] (10 µM) | -0.12 | 108% (inactive)
28 | Cc1cnc(-c2cnc(NCCNc3ccc(C#N)cn3)nc2-c2ccc(Cl)cc2Cl)[nH]1 (0.833333 µM) | -0.0902 | 108% (inactive)
29 | O=C1CCC[C@@H]2[C@H]3CCCN4CCC[C@@H](CN12)[C@@H]34 [matrine] (10 µM) | 0.0694 | 112% (inactive)
